These results are taken from PubChem BioAssay (EPA / NIEHS).

A structure can be active in one record and inactive in another. Activity calls are given as the source filed them. Rule for the calls: active = hit-call score of the fitted dose curve at least 0.9, where 1 is the maximum; inactive = score below 0.9.

Read-out in assay [1]: Macrophage colony-stimulating factor (MCSF), CSF1 (gene 1435)
As to the kind of experiment: BSK_hDFCGF_MCSF: BioMAP Diversity Plus: hDFCGF Assay for Macrophage colony-stimulating factor (MCSF) Biomarker Activity (AID 2283060). As to conditions: primary human foreskin fibroblasts; actives raise or lower the signal. The essentials: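 Primary human foreskin fibroblasts dosed with chemical; 24 h later, M-CSF quantified by ELISA; curves fitted in both directions vs DMSO negative control.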

Assay [2] can be described thus: BSK_hDFCGF_SRB: Viability Assessment in the BioMAP Diversity Plus: hDFCGF Assay (AID 2283061).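 Note: cells exposed to compound for 24 h before the read.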 The settings on record: primary human foreskin fibroblasts. The essentials: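 Readout is SRB absorbance at 560 nm, reflecting total protein in parallel cultures of human foreskin fibroblasts harvested 24 h after chemical dosing. Activity was fitted bidirectionally relative to DMSO.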

Read-out in assay [3]: TIMP metallopeptidase inhibitor 1 (TIMP1), TIMP1 (gene 7076)
Description: BSK_hDFCGF_TIMP1: BioMAP Diversity Plus: hDFCGF Assay for TIMP metallopeptidase inhibitor 1 (TIMP1) Biomarker Activity (AID 2283062). As to conditions: primary human foreskin fibroblasts; actives raise or lower the signal. In outline: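 Human skin fibroblasts (primary), hDFCGF system; compound exposure 24 h; TIMP-1 by ELISA; bidirectional fit vs DMSO negative control; overt cytotoxicity by SRB in parallel wells.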

Read-out in assay [4]: Monokine induced gamma interferon (MIG), CXCL9 (gene 4283)
As to the kind of experiment: BSK_hDFCGF_MIG: BioMAP Diversity Plus: hDFCGF Assay for Monokine induced gamma interferon (MIG) Biomarker Activity (AID 2283063). As to conditions: primary human foreskin fibroblasts; actives raise or lower the signal. The essentials: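 Chemicals were added to primary human foreskin fibroblast cultures, which were sampled 24 h later. MIG levels were then quantified by ELISA and responses fitted in both directions relative to DMSO.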

Read-out in assay [5]: Matrix Metallopeptidase 1 (MMP1), MMP1 (gene 4312)
Description: BSK_hDFCGF_MMP1: BioMAP Diversity Plus: hDFCGF Assay for Matrix Metallopeptidase 1 (MMP1) Biomarker Activity (AID 2283064). As to conditions: primary human foreskin fibroblasts; actives raise or lower the signal. In outline:
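Primary human foreskin fibroblasts in the hDFCGF system were dosed with test chemical, and MMP1 was measured by ELISA 24 h later. Values come from bidirectional curve fitting against the DMSO baseline.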

Read-out in assay [6]: Vascular cell adhesion molecule 1 (VCAM1), VCAM1 (gene 7412)
Description: BSK_hDFCGF_VCAM1: BioMAP Diversity Plus: hDFCGF Assay for Vascular cell adhesion molecule 1 (VCAM1) Biomarker Activity (AID 2283065).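 For AC50: VCAM-1 protein level quantified by ELISA after 24 h chemical exposure.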 As to conditions: primary human foreskin fibroblasts; actives raise or lower the signal. The essentials:
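Human foreskin fibroblast primary cells, chemical exposure 24 h; VCAM-1 by ELISA; bidirectional fit, DMSO = negative control/baseline.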

Read-out in assay [7]: Plasminogen activator inhibitor-1 (PAI1), SERPINE1 (gene 5054)
As to the kind of experiment: BSK_hDFCGF_PAI1: BioMAP Diversity Plus: hDFCGF Assay for Plasminogen activator inhibitor-1 (PAI1) Biomarker Activity (AID 2283066). The settings on record: primary human foreskin fibroblasts; actives raise or lower the signal. In outline: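 PAI-1 levels, determined by ELISA, served as the endpoint in human foreskin fibroblast cultures exposed to compound for 24 h, with DMSO as baseline.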

Read-out in assay [8]: Intercellular Adhesion Molecule 1 (ICAM1), ICAM1 (gene 3383)
As to the kind of experiment: BSK_KF3CT_ICAM1: BioMAP Diversity Plus: KF3CT Assay for Intercellular Adhesion Molecule 1 (ICAM1) Biomarker Activity (AID 2283067). As to conditions: primary human keratinocytes with fibroblasts; actives raise or lower the signal. The essentials:
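ICAM-1 levels are measured by ELISA 24 h after dosing a primary human co-culture of keratinocytes and foreskin fibroblasts. Activity in either direction is fitted relative to DMSO vehicle.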

Read-out in assay [9]: Interferon-gamma inducible Protein 10 (IP10), CXCL10 (gene 3627)
As to the kind of experiment: BSK_KF3CT_IP10: BioMAP Diversity Plus: KF3CT Assay for Interferon-gamma inducible Protein 10 (IP10) Biomarker Activity (AID 2283068). The settings on record: primary human keratinocytes with fibroblasts; actives raise or lower the signal. In outline:
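ELISA read-out of IP-10 after 24 h chemical dosing of human skin primary co-culture (keratinocytes, foreskin fibroblasts). Gain or loss of signal relative to DMSO, bidirectional curve fit.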

Assay [10] is described as follows: BSK_KF3CT_SRB: Viability Assessment in the BioMAP Diversity Plus: KF3CT Assay (AID 2283069).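 Note: total protein by sulforhodamine B staining as a cytotoxicity measure; read 24 h after compound addition.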 As to conditions: primary human keratinocytes with fibroblasts. The essentials:
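Human primary keratinocyte plus foreskin fibroblast co-culture exposed to chemicals for 24 h. Total protein measured by 0.1% sulforhodamine B staining after 10% TCA fixation, read at 560 nm; bidirectional fitting versus DMSO baseline.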

Read-out in assay [11]: Interleukin-1 alpha (IL1a), IL1A (gene 3552)
As to the kind of experiment: BSK_KF3CT_IL1a: BioMAP Diversity Plus: KF3CT Assay for Interleukin-1 alpha (IL1a) Biomarker Activity (AID 2283070). The settings on record: primary human keratinocytes with fibroblasts; actives raise or lower the signal. The essentials: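 Human keratinocyte plus foreskin fibroblast primary co-culture, sampled 24 h after chemical dosing. IL-1a measured by ELISA; responses fitted bidirectionally against DMSO baseline (negative control), so gain or loss of signal both count.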

Read-out in assay [12]: TIMP metallopeptidase inhibitor 2 (TIMP2), TIMP2 (gene 7077)
Description: BSK_KF3CT_TIMP2: BioMAP Diversity Plus: KF3CT Assay for TIMP metallopeptidase inhibitor 2 (TIMP2) Biomarker Activity (AID 2283071). The settings on record: primary human keratinocytes with fibroblasts; actives raise or lower the signal. The essentials: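 Keratinocyte–fibroblast co-culture, 24 h exposure; TIMP-2 ELISA, DMSO-normalised bidirectional fit. Parallel SRB (0.1%, TCA-fixed, 560 nm) total-protein staining gauges cytotoxicity.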

Read-out in assay [13]: Matrix Metallopeptidase 9 (MMP9), MMP9 (gene 4318)
Description: BSK_KF3CT_MMP9: BioMAP Diversity Plus: KF3CT Assay for Matrix Metallopeptidase 9 (MMP9) Biomarker Activity (AID 2283074).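 For AC50: MMP9 protein level quantified by ELISA in the co-culture.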 As to conditions: primary human keratinocytes with fibroblasts; actives raise or lower the signal. The essentials:
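Keratinocyte plus foreskin fibroblast human primary skin co-culture was dosed with chemical and MMP-9 was quantified by ELISA 24 h later. Bidirectional curve fitting used DMSO as negative control and activity baseline.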

Read-out in assay [14]: urokinase plasminogen activator (uPA), PLAU (gene 5328)
Description: BSK_KF3CT_uPA: BioMAP Diversity Plus: KF3CT Assay for urokinase plasminogen activator (uPA) Biomarker Activity (AID 2283075). The settings on record: primary human keratinocytes with fibroblasts; actives raise or lower the signal. In outline: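 Human keratinocyte plus foreskin fibroblast primary co-culture exposed to chemical for 24 h. uPA levels were quantified by ELISA, and activity was fitted bidirectionally against a DMSO negative-control baseline.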

Read-out in another assay: CD40, CD40 (gene 958)
Description: BSK_LPS_CD40: BioMAP Diversity Plus: LPS Assay for CD40 Biomarker Activity (AID 2283076). The settings on record: primary human HUVEC with PBMC; actives raise or lower the signal. In outline: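 Cells were dosed, incubated 24 h, then assayed for CD40 by ELISA. Gain or loss of signal was analysed relative to DMSO controls. The culture paired human umbilical vein endothelium with peripheral blood mononuclear cells.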

Read-out in assay [15]: E-selectin (Homo sapiens) (UniProt P16581)
Description: BSK_LPS_Eselectin: BioMAP Diversity Plus: LPS Assay for Eselectin Biomarker Activity (AID 2283077). The settings on record: primary human HUVEC with PBMC; actives raise or lower the signal. The essentials: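 Primary human vascular co-culture (endothelium plus PBMC) was dosed with chemical, then E-selectin quantified by ELISA at 24 h. Endpoint values derive from bidirectional curve fitting relative to DMSO.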

Read-out in assay [16]: Interleukin-8 (IL8), CXCL8 (gene 3576)
Description: BSK_LPS_IL8: BioMAP Diversity Plus: LPS Assay for Interleukin-8 (IL8) Biomarker Activity (AID 2283078). As to conditions: primary human HUVEC with PBMC; actives raise or lower the signal. In outline:
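Readout is IL-8 by ELISA, taken 24 h after compounds were added to LPS-stimulated endothelial/PBMC co-cultures. Both increases and decreases relative to DMSO control were scored through bidirectional fitting.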

A short description of assay [17]: BSK_LPS_SRB: Viability Assessment in the BioMAP Diversity Plus: LPS Assay (AID 2283079).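 Note: total protein by sulforhodamine B absorbance as a cytotoxicity measure; measured one day after compound addition.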 As to conditions: primary human HUVEC with PBMC. In outline:
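Readout is SRB absorbance at 560 nm (0.1% stain, TCA-fixed parallel cultures) as a total-protein cytotoxicity measure. Cells: primary human umbilical vein endothelium plus peripheral blood mononuclear cells, 24 h after chemical exposure; DMSO served as baseline.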

Read-out in assay [18]: Interleukin-1 alpha (IL1a), IL1A (gene 3552)
Description: BSK_LPS_IL1a: BioMAP Diversity Plus: LPS Assay for Interleukin-1 alpha (IL1a) Biomarker Activity (AID 2283080). As to conditions: primary human HUVEC with PBMC; actives raise or lower the signal. In outline:
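ELISA read-out of IL-1 alpha from a human primary vascular co-culture (endothelium plus PBMC) under LPS, sampled 24 hours post-dosing. Activity was fitted in both directions relative to DMSO controls.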

As a reminder, the AC50 is the concentration giving half of the maximal activity seen.

Chain of E-selectin (Homo sapiens) (P16581 whole entry, looked up): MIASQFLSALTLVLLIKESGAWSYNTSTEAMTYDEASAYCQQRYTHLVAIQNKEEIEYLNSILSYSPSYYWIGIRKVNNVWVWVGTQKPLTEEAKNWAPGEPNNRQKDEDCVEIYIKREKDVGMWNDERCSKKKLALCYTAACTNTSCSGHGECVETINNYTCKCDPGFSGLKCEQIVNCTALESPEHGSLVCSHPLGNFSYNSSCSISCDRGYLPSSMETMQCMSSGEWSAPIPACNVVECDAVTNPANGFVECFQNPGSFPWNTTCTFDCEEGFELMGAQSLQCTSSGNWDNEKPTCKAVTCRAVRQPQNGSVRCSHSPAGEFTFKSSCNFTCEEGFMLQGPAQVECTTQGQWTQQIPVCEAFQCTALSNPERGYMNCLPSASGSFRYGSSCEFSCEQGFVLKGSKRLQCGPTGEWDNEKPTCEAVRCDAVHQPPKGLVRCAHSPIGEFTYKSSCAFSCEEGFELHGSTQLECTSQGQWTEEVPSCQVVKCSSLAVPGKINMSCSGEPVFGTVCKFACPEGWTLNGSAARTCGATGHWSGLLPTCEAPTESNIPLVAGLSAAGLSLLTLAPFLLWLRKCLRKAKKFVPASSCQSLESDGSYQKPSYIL

Regarding `Cc1cc(O)c(C(C)(C)C)cc1C(C)(C)C`, the AC50 is 5.42 µM (active) in assay [1]; 5.28 µM (active) in assay [2]; 4.03 µM (active) in assay [3]; 9.12 µM (active) in assay [4]; 6.54 µM (active) in assay [5]; 5.41 µM (active) in assay [6]. Also, the concentration at half-maximal activity (AC50) in assay [7] is 4.51 µM (active); in assay [8], 2.89 µM (active); in assay [9], 3.63 µM (active); in assay [10] it was 2.33 µM (active); in assay [11], 4.04 µM (active); in assay [12], 2.05 µM (active). Besides, the concentration at half-maximal activity (AC50) in assay [13] is 5.96 µM (active); in [14], 3.78 µM (active); in the assay with CD40, CD40 (gene 958), 5.28 µM (active); in assay [15], 6.95 µM (active); in assay [16] it was 9.26 µM (active); in [17], 7.74 µM (active). For the same compound, in assay [18], the half-maximal activity concentration (AC50) is 5.31 µM (active).
Turning to `NC(=O)C(F)(F)C(F)(F)C(F)(F)C(F)F`, the outcome in assay [1], in assay [2], in assay [3], in assay [4], in assay [5] and in assay [6] was inactive. For the same compound, the result in assay [7], in [8], in assay [9], in assay [10], in assay [11] and in assay [12] was inactive. Also, the outcome in [13] is “inactive”; in assay [14], “inactive”; with CD40, CD40 (gene 958) it was “inactive”; in assay [15], “inactive”; in assay [16], “inactive”; in assay [17], “inactive”. The result in assay [18] was inactive. Further, the AC50 in assay [16] is 22.7 µM (active).
On to `CN(C(=O)C(F)(F)C(F)(F)C(F)(F)F)[Si](C)(C)C`, for which the result in assay [1], in [2], in assay [3], in [4], in assay [5] and in [6] was inactive. Further, the outcome in assay [7], in assay [8], in assay [9], in [10], in assay [11] and in assay [12] was inactive. Also, the outcome in assay [13] was “inactive”; in [14], “inactive”; with CD40, CD40 (gene 958), “inactive”; in assay [15], “inactive”; in assay [16], “inactive”; in assay [17], “inactive”. Moreover, the result in assay [18] was inactive.
For the compound `OC(O)C(F)(F)C(F)(F)F`, the result in assay [1], in assay [2], in assay [3], in [4], in assay [5] and in assay [6] was inactive. The result in [7], in assay [8], in assay [9], in [10], in [11] and in assay [12] was inactive. The outcome in assay [13] is “inactive”; in assay [14] it was “inactive”; with CD40, CD40 (gene 958), “inactive”; in [15], “inactive”; in assay [16] it was “inactive”; in assay [17] it was “inactive”. The outcome in assay [18] was inactive.
In the case of `O=C=Nc1cccc2c(N=C=O)cccc12`, the outcome in [1], in [2], in assay [3], in assay [4], in assay [5] and in assay [6] was inactive. Besides, the result in [7], in [8], in assay [9], in assay [10], in assay [11] and in assay [12] was inactive. Besides, the outcome in assay [13] was “inactive”; in assay [14], “inactive”; in the assay with CD40, CD40 (gene 958) it was “inactive”; in assay [15], “inactive”; in [16], “inactive”; in assay [17], “inactive”. Moreover, the result in assay [18] was inactive.
As to `NCC(F)(F)C(F)(F)C(F)(F)C(F)(F)C(F)(F)C(F)(F)F`, the outcome in assay [1], in assay [2], in assay [3], in assay [4], in [5] and in [6] was inactive. The result in assay [7], in assay [8], in assay [9], in assay [10], in assay [11] and in [12] was inactive. Besides, the outcome is “inactive” in [13]; “inactive” in assay [14]; “inactive” in the assay with CD40, CD40 (gene 958); “inactive” in assay [15]; “inactive” in assay [16]; “inactive” in assay [17]. In addition, the outcome in assay [18] was inactive.
